Tau ThT inhib = qHTS for Inhibitors of Tau Fibril Formation, Thioflavin T Binding; recombinant tau K18 P301L, heparin-induced fibrillization, ThT fluorescence; Potency, µM (doses to about 57.4 µM), inactives show top-dose activity, negative = inhibition, actives largely listed as inhibitors; 270,000 compounds, 2.1% hits; AID 1460, 2008; note: potency is the fitted concentration of half-maximal effect; nearly all actives have a fitted effect of over 55% in size
Target sequence (P10636 561-689 P618L limits assumed): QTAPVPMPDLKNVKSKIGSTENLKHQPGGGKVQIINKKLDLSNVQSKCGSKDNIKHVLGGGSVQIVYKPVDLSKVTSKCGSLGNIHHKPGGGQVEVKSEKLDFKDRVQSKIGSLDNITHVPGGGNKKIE
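Using a mix of unlabeled (15 uM) and Alexa 594-labeled (0.24 uM) tau K18 P301L, heparin-triggered fibrillization over 6 hr at 37 C was scored by ThT fluorescence.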
G9a block = qHTS Assay for Inhibitors of Histone Lysine Methyltransferase G9a; Histone-lysine N-methyltransferase EHMT2 (Homo sapiens), Q96KQ7; G9a H3K9 monomethylation, AlphaScreen, 2 h; Potency, µM (top dose mostly 102 µM), inactives show at the top dose activity, negative = inhibition, usual class: inhibitors; 350,000 compounds, 8.8% hits; AID 504332, 2011; note: potency is the fitted concentration of half-maximal effect; nearly all actives have a fitted effect of over 75% in size
Target sequence (Q96KQ7 913-1193 limits assumed): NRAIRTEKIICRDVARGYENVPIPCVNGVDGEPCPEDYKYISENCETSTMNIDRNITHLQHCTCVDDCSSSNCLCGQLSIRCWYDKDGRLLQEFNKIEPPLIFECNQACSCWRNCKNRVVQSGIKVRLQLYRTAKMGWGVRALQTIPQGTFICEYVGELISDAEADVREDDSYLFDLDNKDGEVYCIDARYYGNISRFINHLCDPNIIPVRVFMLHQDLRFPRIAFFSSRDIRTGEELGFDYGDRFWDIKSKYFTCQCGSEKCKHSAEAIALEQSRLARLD
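Signal arises when biotinylated H3K9 peptide, once monomethylated, bridges streptavidin donor and antibody-captured acceptor beads. Enzyme at 20 nM was preincubated 15 min with test compounds; peptide 500 nM and SAM 20 uM then reacted for 2 h.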
Tau fibril FP = qHTS for Inhibitors of Tau Fibril Formation, Fluorescence Polarization | K18 P301L tau heparin fibrillization, Alexa594 FP, 6 h | Microtubule-associated protein tau (Homo sapiens), P10636 | AID 1468, 2008 | Potency, µM (top dose mostly 57.7 µM), for inactives: top-dose activity, negative = inhibition, usual class: inhibitors | 280,000 compounds, 0.39% hits; note: potency is the fitted concentration of half-maximal effect; nearly all actives have a fitted effect of over 55% in size
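Quantitative HTS format: compounds meet 15 uM recombinant K18 P301L tau and Alexa 594-tau tracer in 100 mM sodium acetate pH 7; 20 uM heparin triggers fibrillization at 37 C over 6 hr; FP gives the signal.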
Sfp PPTase inh = qHTS Assay for Inhibitors of Bacillus subtilis Sfp phosphopantetheinyl transferase (PPTase); 4'-phosphopantetheinyl transferase ffp (Bacillus subtilis), Q9F4F7; Biochemical Sfp PPTase activity, qHTS; Potency, µM, for inactives: largest response in the series, negative = inhibition, actives largely listed as inhibitors; 310,000 compounds, 3.5% hits;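 note: the enzyme is Sfp with the accession as filed and its product quenches rhodamine fluorescence; potency is the fitted concentration of half-maximal effect; 0% = enzyme reaction without inhibitor and -100% = no enzyme wells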
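Fluorescence-quenching assay: 15 nM Sfp-PPTase preincubated 15 min at room temperature with compound, then 5 uM rhodamine-CoA and 12.5 uM BHQ-2-labelled YbbR peptide added. Fluorescence (ex 525/em 598 nm) read at start and after 30 min; difference gives rate.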
Coupling enz = qHTS Assay for Inhibitors of Fructose-1,6-bisphosphate Aldolase from Giardia Lamblia: Coupling assay counterscreen; 290,000 compounds, 0.67% hits; activity change, negative = inhibition, % at 58.2 µM, hits read low; coupling enzyme system counterscreen, AmpLite Red fluorescence; in the data active = activity change below about -30%
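Compounds tested against the coupling enzymes alone at 57.5 uM final; readout was AmpLite Red fluorescence (525/598 nm) after 20 min at RT.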
Tau fluor cs = Counterscreen qHTS for Inhibitors of Tau Fibril Formation, Fluorescence Polarization. tau K18 P301L Alexa594 fluorescence, heparin fibrillization. Potency, µM (highest dose often 57.7 µM), inactives show at the top dose activity change, negative = decrease. 280,000 compounds, 0.93% hits. AID 1463, 2008; note: potency is the fitted concentration of half-maximal effect; nearly all actives have a fitted effect of over 55% in size
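Human tau K18 P301L (15 uM unlabeled, 0.24 uM Alexa 594-labeled) in 100 mM sodium acetate pH 7 with 20 uM heparin, 6 hr at 37 C. ThT 30 uM added, 1 hr ambient; Alexa 594 FP and total fluorescence read at 555/632 nm.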
Sfp inh conf = Confirmation qHTS Assay for Inhibitors of Bacillus subtilis Sfp phosphopantetheinyl transferase (PPTase). shares compounds with Sfp PPTase inh. Potency, µM (doses to about 114 µM), without a hit: top-dose activity change, negative = inhibition, actives largely listed as inhibitors. AID 2701, 2010. 380 compounds, 79% hits. Sfp PPTase enzymatic assay, qHTS titration;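 note: potency is the fitted concentration of half-maximal effect; plate controls were uninhibited Sfp reaction for no effect and no enzyme control for full effect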
Target sequence (Q9F4F7 whole entry, looked up): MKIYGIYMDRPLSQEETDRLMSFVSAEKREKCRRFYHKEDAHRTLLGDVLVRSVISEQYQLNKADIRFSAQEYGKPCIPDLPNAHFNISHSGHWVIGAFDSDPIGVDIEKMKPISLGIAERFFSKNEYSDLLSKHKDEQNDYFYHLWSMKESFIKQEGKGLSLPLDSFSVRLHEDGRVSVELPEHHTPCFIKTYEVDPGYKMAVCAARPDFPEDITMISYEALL
Sfp PPTase gel = Gel-Based Assay for Inhibitors of Bacillus subtilis Sfp phosphopantetheinyl transferase (PPTase). shares compounds with Sfp PPTase inh. purified Sfp, gel-based phosphopantetheinylation read-out. Potency, µM, hits mostly inhibitors. 210 compounds, 20% hits. AID 2707, 2010;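 active = potency below 100 µM; inconclusive = dose-dependent response but potency above 100 µM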;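 note: band intensities scaled against SCH202676 control wells before curve fitting; potency is an IC50 for inhibitors of Sfp transfer activity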
Numbers without * were called inactive; i = inactive; ? = inconclusive; . = no result given; [ ] = remark or other dose. Hits are enriched below; roughly 11% of the tested compounds scored in any of these assays. Unless noted, calls come from the whole dose curve; as a rule, active = well fitted curve in the direction sought with a large enough effect; inconclusive = small, poorly fitted or top-dose-only effect, or another doubt; inactive = no such curve, though single readings can be large; an effect the other way counts as inactive or inconclusive. Unless noted, % is set by controls: 0 for no effect and ±100 for the full control effect.

SMILES	Tau ThT inhib	G9a block	Tau fibril FP	Sfp PPTase inh	Coupling enz	Tau fluor cs	Sfp inh conf	Sfp PPTase gel
COc1cc(NC(=O)CN2c3ccccc3S(=O)(=O)c3ccccc32)cc(OC)c1	6%	7%[59 µM]	-12%	.	.	?	.	.
CC(C)(O)C#Cc1ccc(C(=O)N2CCCC(CNS(=O)(=O)c3cccs3)C2)o1 (stereo not drawn)	.	28µM*	.	40µM*	.	.	59µM*	.
COC(=O)c1cc(C)nc(Sc2ccccc2N)n1	28µM*	3.5µM*	?	2µM*	1	?	4.2µM*	.
Nc1cccn2c(-c3ccc(Cl)cc3)cnc12	?	50µM*	2%	16µM*	-31*	?	?	?
Nc1ccc(C(=O)n2c3ccccc3c3ccccc32)cc1	-9%	8.9µM*	-17%	45µM*	-5	?	?	.
CCOC(=O)c1ccc(NC(=O)CCn2c(=O)c3cccn3c3cccnc32)cc1	-10%	-27%[59 µM]	-10%	.	.	-16%	.	.
CCOC(=O)c1cc(=O)n2nc(-c3ccccc3F)nc2s1	-8%	?	-4%	14µM*	1	-17%	59µM*	.
CCC1=C[C@@H]2CN(C1)Cc1c([nH]c3ccccc13)[C@@](C(=O)OC)(c1cc3c(cc1OC)N(C)[C@H]1[C@@](O)(C(=O)OC)[C@H](OC(C)=O)[C@]4(CC)C=CCN5CC[C@]31[C@@H]54)C2	.	.	.	14µM*	-7	.	?	56µM*
Cc1cc(-c2csc(NC(=O)c3ccc(=O)[nH]c3)n2)c(C)n1Cc1ccco1	4µM*	.	?	4.5µM*	-6	?	13µM*	.
Fc1ccccc1C1CC(c2ccco2)=Nc2ccccc2S1 (stereo not drawn)	?	5%[12.7 µM]	-15%	3.5µM*	5	-18%	33µM*	i
Brc1cc(Br)cc(CN2CCSCC2)c1	5%	.	5%	-6%	3	4%	.	.
CC(C)(C)C(=O)Oc1ccc(S(=O)(=O)Nc2ccccc2C(=O)NCC(=O)O)cc1	.	-1%[12.7 µM]	.	-2%	.	.	.	.
CC(Nc1oc(-c2ccc(COc3ccc(Cl)cc3)o2)nc1C#N)c1ccccc1 (stereo not drawn)	1%	-3%[59 µM]	-9%	.	.	?	.	.
Cc1cc2cc(C(c3nnnn3CC3CCCO3)N3CCCc4ccccc43)c(=O)[nH]c2cc1C (stereo not drawn)	-18%	?	-7%	1.4µM*	4	-17%	19µM*	.
CCOc1ccccc1CNCc1c(C(=O)O)n(Cc2ccc(F)cc2)c2cc(C)ccc12	-5%	-8%[59 µM]	9%	.	.	-5%	.	.
CC(=O)OC1CCC2(C)C(=CC=C3C2CCC2(C)C3CCC2C(C)/C=C/C(C)C(C)C)C1(C)C (stereo not drawn)	-4%	1%[2.33 µM]	13%	7%	1	-2%	.	.
Cc1ccc(C)c(NC(=O)C(CC(C)C)N2Cc3ccccc3C2=O)c1 (stereo not drawn)	0%	7%[59 µM]	-1%	.	.	-6%	.	.
Oc1ccc(NCc2cccc(OCc3ccc(F)cc3)c2)cc1	22µM*	.	?	16µM*	-45*	?	53µM*	?
O=C(Cn1c(=O)ccc2cc(S(=O)(=O)N3CCCC3)ccc21)NCc1ccc(F)cc1	-8%	1%[59 µM]	-1%	.	.	-10%	.	.
COc1ccc2[nH]c(=O)c(CN(C(=O)c3ccco3)C3CCCCC3)cc2c1	-3%	?	0%	7.9µM*	11	-1%	37µM*	i
Cc1ccc(-c2nc(N)sc2CC(=O)OCC(=O)N2C(C)CCCC2C)cc1 (stereo not drawn)	6%	?	5%	18µM*	2	4%	37µM*	i
Cc1nc2sc3c(c2c(=O)o1)CCC3	2%	?	7%	16µM*	-5	2%	?	?
CCc1cccc(-n2c(=O)c3cccnc3n2CC(=O)Nc2ccc(OC)c(Cl)c2)c1	0%	4%[59 µM]	?	.	.	?	.	.
CC/C(O)=C(/C#N)c1nnc2n1CCCCC2	-7%	?	7%	14µM*	5	-3%	3%	i
CN1CCc2cccc3c2[C@@H]1Cc1ccc(O)c(O)c1-3	28µM*	2µM*	28µM*	63µM*	-7	28µM*[quencher]	59µM*	56µM*
SMILES	Tau ThT inhib	G9a block	Tau fibril FP	Sfp PPTase inh	Coupling enz	Tau fluor cs	Sfp inh conf	Sfp PPTase gel
O=C(Cc1c(F)cccc1Cl)Nc1nccs1	.	-5%	.	14%	-3	.	.	.
Cc1ccc(-c2nc3cnccn3c2Nc2ccccc2)o1	-14%	7.9µM*	5%	4.5µM*	0	-10%	3.3µM*	.
O=C(CSc1n[nH]c(-c2ccccc2O)n1)N1CCOCC1	6%	26%	6%	3.5µM*	0	7%	15%	i
Cc1ccn2c(Nc3ccc4c(c3)OCO4)c(-c3ccccn3)nc2c1	14%	?	-2%	2.8µM*	-24	11%	?	i
COc1ccc(-n2c(=O)c(C)nc3cnc(Oc4cccc(Cl)c4)nc32)cc1	.	8%[12.7 µM]	.	-12%	0	.	.	.
CCOC(=O)c1nn(-c2ccccc2C)c(=O)c2c(N)scc12	16µM*	3.2µM*	18µM*	3.2µM*	-55*	-26%	15µM*	.
CCOC(=O)[C@H]1[C@H]2COc3ccc(Br)cc3[C@H]2N2C(=O)CNC(=O)[C@@]12C	.	5%[0.501 µM]	.	.	.	.	.	.
COC(=O)C1C(c2ccc(N(C)C)cc2)C(C(=O)OC)S(=O)(=O)CS1(=O)=O (stereo not drawn)	-4%	-36%	4%	25%	-1	4%	.	.
COc1ccccc1CNC(=O)Nc1cccs1	-8%	-48%[2.33 µM]	11%	4µM*	3	-18%	24µM*	.
CC(=O)CCc1oc2ccc(NC(C)=O)cc2c1-c1ccc(C)o1	?	13µM*	3%	13µM*	-2	-14%	15µM*	i
O=C(CC(SCc1ccco1)c1ccc(O)cc1)c1cccs1 (stereo not drawn)	-13%	-18%[59 µM]	-9%	56µM*	0	?	7.4µM*	i
COC(=O)C1=C(C)NC(C)=C(C(=O)OCC(C)C)C1c1ccccc1[N+](=O)[O-] (stereo not drawn)	.	11µM*	.	40µM*	.	.	37µM*	.
COc1ccc(-c2noc(CSc3nnc(-c4ccncc4)n3-c3ccc(OC)cc3)n2)cc1	?	-49%[59 µM]	-3%	.	.	-19%	.	.

Bioassay records deposited in PubChem by National Center for Advancing Translational Sciences (NCATS).
